The panel holds about 79,000 compounds, 15% with a hit somewhere; the sample as a whole holds those more often. Calls of active or inactive are those of the source. Cut-off read from the data, not from the text of the source: active = growth inhibition above about 70%; inactive = the rest.
How the values were obtained:
[1] = NCI Yeast Anticancer Drug Screen. Data for the rad50 strain (AID 155);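 note: 0% = growth of vehicle-only cultures of the same strain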; details: S. cerevisiae rad50 strain growth inhibition; at 50.0 µM; hits give high values
Outline: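 Cells are treated with compound, grown, and their growth is then scored against vehicle-only cultures of the same repair-deficient yeast strain.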

[2] = NCI Yeast Anticancer Drug Screen. Data for the mec2-1 strain (AID 157); details: S. cerevisiae mec2-1 strain, at 50.0 µM, hits give high values
Outline: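 Compounds were applied to mec2-1 yeast cells. Their growth was then compared with that of vehicle-treated cultures to give growth inhibition.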

[3] = NCI Yeast Anticancer Drug Screen. Data for the sgs1 mgt1 strain (AID 161);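 note: 0% = growth of cultures given vehicle only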; details: S. cerevisiae sgs1 mgt1 strain, at 50.0 µM, hits give high values
Outline: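 Growth of a repair-deficient yeast mutant was monitored after compound treatment and expressed as inhibition relative to vehicle-treated cultures.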

[4] = NCI Yeast Anticancer Drug Screen. Data for the cln2 rad14 strain (AID 165);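 note: 0% = growth equal to vehicle treated cultures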; details: S. cerevisiae cln2 rad14 strain, at 50.0 µM, hits give high values
Outline: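 Strain: cln2 rad14 yeast, altered in cell cycle control and DNA damage repair. Read-out: growth inhibition vs vehicle.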

[5] = NCI Yeast Anticancer Drug Screen. Data for the bub3 strain (AID 167); details: S. cerevisiae bub3 mutant strain, at 50.0 µM, hits give high values
Outline: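 Part of a panel of yeast mutants defective in DNA damage repair or cell cycle regulation. Each strain is grown with compound, and inhibition is calculated relative to solvent-treated cultures.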

[6] = NCI Yeast Anticancer Drug Screen. Data for the mlh1 rad18 strain (AID 175); details: S. cerevisiae mlh1 rad18 strain growth inhibition; at 50.0 µM; hits give high values
Outline: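 A repair-deficient yeast strain is exposed to test compound, and growth is scored relative to vehicle-treated controls.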

Measured: growth inhibition

CCCCCCCCCCCCN1CCCN(CCCCCCCCCCCC)CC1
inactive: [1] 56.7% | [3] 7.45%
active: [2] 99.2% | [4] 96.7% | [5] 98.7% | [6] 99.2%

NC(CCC(=O)NC(CSCNC(=O)Nc1ccc(Cl)cc1)C(=O)NCC(=O)O)C(=O)O (configuration not stated)
inactive: [1] -5.15% | [2] 4.4% | [3] -1.65% | [4] -13.7% | [5] -3.85% | [6] 15.9%

O=C1c2ccccc2C(=O)C2C3c4ccccc4C(c4ccccc43)C12 (configuration not stated)
inactive: [1] -60.4% | [2] -61% | [3] -53.8% | [4] -9.2% | [5] -54.7% | [6] -57.5%

CCNC(=O)NCCN1CCOCC1
inactive: [1] -3.55% | [2] -8% | [3] -3.1% | [4] -75% | [5] 7.05% | [6] -2%

CC(C)(C)NCCCCCO
inactive: [1] -11.8% | [2] 17.6% | [3] 16.1% | [4] -8.35% | [5] -5.7% | [6] -16.1%

C/C=C/CNc1ccc(C)cc1
inactive: [1] 30.5% | [2] 20.9% | [3] 25.7% | [4] 28.4% | [5] 2.2% | [6] 22.8%

C[N+](C)(C)C(C1=CCCC1=O)c1ccccc1 (configuration not stated)
inactive: [1] 50% | [2] 43.3% | [3] 3.7% | [4] 26.9% | [5] 30.3% | [6] 43.6%

O=C1c2ccccc2S(=O)(=O)c2cc(-c3nn[nH]n3)ccc21
inactive: [1] -2.6% | [2] -29.8% | [3] -22.8% | [4] 0.6% | [5] -13.7% | [6] -48%

COc1cc2ccnc(C#N)c2cc1OCc1ccccc1
inactive: [1] -60.1% | [2] -12.3% | [3] -10.7% | [4] -6.15% | [5] -14.2% | [6] -31.3%

Nc1cnccc1NCC(O)c1ccccc1 (configuration not stated)
inactive: [1] 9.95% | [2] -5.9% | [3] -6.65% | [4] -15.6% | [5] -1.5% | [6] -8.6%

ClC(Cc1ccccc1)(c1ccccc1)c1ccccc1
inactive: [1] -26.6% | [2] 13.5% | [3] -0.8% | [4] -26.9% | [5] 13.8% | [6] -3.6%

C/C(=N\N=C(/C)c1ccc(C)cc1)c1ccc(C)cc1
inactive: [1] 10.7% | [2] -30.3% | [3] 20.1% | [4] 6.1% | [5] 2.45% | [6] 3.7%

NC(=S)Nc1ccccc1Cl
inactive: [1] -14.3% | [2] -6.2% | [3] 15.6% | [4] -18.1% | [5] -10.8% | [6] 10.6%

O=C1C2C3CCC(C3)C2C(=O)N1CCO (configuration not stated)
inactive: [1] 3.35% | [2] 6% | [3] 7.15% | [4] 4.85% | [5] 17.9% | [6] -2.45%

CC(=O)OCC1OC(n2c(Br)nc3c(N)ncnc32)C2OC(C)(C)OC12 (configuration not stated)
inactive: [1] 14.3% | [2] 6.2% | [3] 16.4% | [4] -2.7% | [5] 1.3% | [6] -6.55%

FC(F)Cc1ccccc1
inactive: [1] 3.55% | [2] -0.75% | [3] 11.1% | [4] -7.15% | [5] -1.5% | [6] -6.6%

CCOc1ccc(-c2nc(-c3oc4ccccc4c(=O)c3OC(C)=O)cs2)cc1
inactive: [1] -5.25% | [2] 1% | [3] 1.85% | [4] -2.85% | [5] -5.9% | [6] 9.4%

CC(N)C(c1ccccc1)c1ccccc1 (configuration not stated)
inactive: [1] 19.5% | [2] 15.8% | [3] 7.15% | [4] 11.3% | [5] 33.6% | [6] 19.4%

Cc1cc(C)c2c(SCc3ccc(Cl)cc3Cl)nc(N)nc2n1
inactive: [1] 31.8% | [2] 12.3% | [3] 45.9% | [4] -27.9% | [5] 7.1% | [6] 44.8%

CC1(C)OC(=O)C=C(O)O1.CC1(C)OC(=O)C=C(O)O1.CCO.Oc1ccc2c(c1)CCC2.[Ti]
inactive: [1] -15.7% | [2] -13.5% | [3] -29.1% | [4] 20.4% | [5] -5.05% | [6] 6.75%

O=S1(=O)C(Cl)c2ccccc2-c2ccccc2C1Cl (configuration not stated)
inactive: [1] -1.35% | [2] -6.65% | [3] -10.4% | [4] 8.3% | [5] 5% | [6] -9.65%

COC(=O)CC(C(C(=O)OC)C(=O)OC)N1C(=O)OCC1c1ccccc1 (configuration not stated)
inactive: [1] -16.6% | [2] -0.45% | [3] -29.1% | [4] -12.3% | [5] -17.9% | [6] -15.9%

Cc1cc(C)nc(Nc2nc3ccc([N+](=O)[O-])cc3[nH]2)n1
inactive: [1] 0.5% | [2] -5.3% | [3] 5.5% | [4] -7.4% | [5] -5.05% | [6] -4.85%

O=c1c2ccccc2c2ccccc2n1C(c1ccccc1)c1ccccc1
inactive: [1] -43% | [2] -4.9% | [3] 3.25% | [4] -12.6% | [5] -11.5% | [6] -2%

CCOC(=O)Nc1nc2ccccc2n1CN1CCN(c2ccccc2)CC1
inactive: [1] 8.4% | [2] 7.75% | [3] -8.7% | [4] 21.3% | [5] 45.3% | [6] 16.9%

N#CC(C(=O)O)C1(C(C#N)C(=O)O)CCN(Cc2ccccc2)CC1 (configuration not stated)
inactive: [1] -9.9% | [2] -5.1% | [3] 40.5% | [4] -21.9% | [5] -2.15% | [6] -10.1%

COC(=O)C1CN(Cc2ccccc2)C(=O)C1=O (configuration not stated)
inactive: [1] -11.3% | [2] -8.75% | [3] 2.65% | [4] -5.1% | [5] 3.95% | [6] 15.2%

O=C(Nc1ccc(Br)cc1)OCC1CC2C=CC1C2 (configuration not stated)
inactive: [1] 43.5% | [4] 42% | [5] 33.9% | [6] 47.4%
active: [2] 70.8% | [3] 79.9%

CCOc1c(N=Nc2ccccc2Cl)c(-c2ccccc2)nn1C(N)=S
inactive: [1] 6.75% | [2] 16.9% | [3] -1.95% | [4] 6.1% | [5] -3.95% | [6] 15.6%

COc1cc(C(=O)O[C@H]2CCC3CCC2N3C)cc(OC)c1OC (some centres not stated)
inactive: [1] -46.4% | [2] -31.7% | [3] -4.05% | [4] -9.45% | [5] -3.85% | [6] -47%

CCCCCCCCCC(=O)N/N=C/c1cccnc1
inactive: [4] 26.2%
active: [1] 88.2% | [2] 87% | [3] 95.9% | [5] 71.1% | [6] 91.3%

Oc1ccc2ccccc2c1/C=N/N=C/c1c(O)ccc2ccccc12
inactive: [1] 31.4% | [2] -14.6% | [3] 53.8% | [4] 20.9% | [5] 6.4% | [6] 3.8%

O=C(Oc1c(Cl)c(Cl)c(Cl)c(Cl)c1Cl)c1ccc([N+](=O)[O-])cc1
inactive: [1] -27.6% | [2] -1.55% | [3] -26.6% | [4] -49% | [5] 3.9% | [6] -9.25%

Cc1cccc(C)c1NC(=O)C(=O)CC(=O)/C=C/c1ccccc1
inactive: [1] -14.5% | [2] -20.2% | [3] -30.6% | [4] 3.05% | [5] -23.1% | [6] -28.7%

CC#CCCCC1(C)CCNC1=S (configuration not stated)
inactive: [1] 13.8% | [2] 10.2% | [3] 30.5% | [4] 21.9% | [5] 0.8% | [6] 24.6%

O=C(O)CS(=O)(=O)c1nc2ccccc2[nH]1
inactive: [1] -27.3% | [2] 20.6% | [3] -7.75% | [4] -57.6% | [5] 10.8% | [6] -14.8%

CCCCOCCOCCOC(=O)c1ccc(C)cc1
inactive: [1] 3.9% | [2] -11% | [3] -13.8% | [4] -49.9% | [5] 46% | [6] 11%

Cc1cnc(N/N=C/c2c(CO)cnc(C)c2O)s1
inactive: [1] 20.6% | [2] 9.85% | [3] 7.25% | [4] 11.6% | [5] 2.75% | [6] 23.6%

COC(=O)c1ccccc1C(=O)O
inactive: [1] 17.1% | [2] 4.05% | [3] 11.6% | [4] -10.1% | [5] 3.4% | [6] 23.2%

O=C1OC(c2ccccc2)=N/C1=C/c1c(-c2ccccc2)c(-c2ccccc2)c2n1CCC2
inactive: [1] 21.9% | [2] 9.75% | [3] 3.05% | [4] 25.5% | [5] -4.45% | [6] 18.6%

Cc1ccc(-c2c(C#N)c(-c3ccc([N+](=O)[O-])cc3)c(C#N)c(=O)n2NS(=O)(=O)c2ccccc2)cc1
inactive: [1] 23.1% | [2] 16.8% | [3] 24.5% | [4] 27.4% | [5] 14.6% | [6] 0.8%

CCNC(=S)NNC(=O)c1ccc(N=NN(C)C)cc1
inactive: [1] -5.15% | [2] 12.8% | [3] 10.3% | [4] -13.4% | [5] 14.8% | [6] 10.9%
